A short description of test [1]: APR_HepG2_NuclearSize_72hr: Apredica 72-hour HepG2 Assay for Nuclear Size (AID 2282925). The conditions noted are these: high-content imaging, actives raise or lower the signal. The gist of the method:
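HepG2 cells were exposed to compounds at ten concentrations from 0.39 to 200 uM (duplicate, 0.5% DMSO final) for 72 hr. After fixation in 3.7% formaldehyde, nuclei were stained with Hoechst 33342 (2 ug/mL) and imaged at 20x.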

For test [2], the target named is CCAAT/enhancer-binding protein beta (Homo sapiens) (UniProt P17676). Nature of the test: ATG_C_EBP_CIS: Attagene CIS-FACTORIAL HepG2 Assay for human CCAAT/Enhancer Binding Protein (C/EBP) beta (AID 2282927). As to conditions: HepG2 Attagene cis-factorial transcription factor reporter; actives raise or lower the signal. The procedure, abridged:
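Chemical-treated HepG2 cells (24 h) bearing cis-regulated reporter constructs were processed for total RNA, then reverse transcription, PCR amplification, fluorescent primer extension and fragment analysis; gain- and loss-of-signal were fitted against DMSO.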

The nature of test [3]: ATG_CMV_CIS: Attagene CIS-FACTORIAL HepG2 Assay for human CMV (Internal Marker) (AID 2282928).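 Also: endpoint acts as a background internal control marker rather than a target.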 The conditions noted are these: HepG2 CMV promoter reporter, transcription factor profiling; actives raise or lower the signal. The gist of the method: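 CMV internal-marker background readout in transiently transfected HepG2 cells bearing cis-regulated reporter units. Reporter mRNA is measured 24 h after dosing by RT-PCR and capillary electrophoresis, with bidirectional fitting against DMSO.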

A short description of test [4]: ATG_DR4_LXR_CIS: Attagene CIS-FACTORIAL HepG2 Assay for human Liver X Receptor (LXR), DR4 submotif (AID 2282929). As to conditions: HepG2 Attagene DR4 cis-reporter, mRNA transcription; actives raise or lower the signal. The procedure, abridged: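 Fluorescence intensity of labelled reporter cDNA fragments, separated by capillary electrophoresis, gives the signal. HepG2 cells bearing cis-regulated reporter constructs were treated 24 h; activity fitted bidirectionally relative to DMSO negative control.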

In test [5] the target is Aryl hydrocarbon receptor (Homo sapiens) (UniProt P35869). As to the kind of experiment: ATG_Ahr_CIS: Attagene CIS-FACTORIAL HepG2 Assay for human Aryl Hydrocarbon Receptor (Ahr) (AID 2282930). The conditions noted are these: HepG2 AhR cis-factorial reporter transcription; actives raise or lower the signal. The gist of the method: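 Following 24 h of chemical dosing, transfected HepG2 liver cells with cis-driven reporter units were lysed for RNA; reporter mRNA was quantified via RT-PCR and capillary electrophoresis, and responses fitted bidirectionally from DMSO.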
Chain of Aryl hydrocarbon receptor (Homo sapiens) (P35869 whole entry, looked up): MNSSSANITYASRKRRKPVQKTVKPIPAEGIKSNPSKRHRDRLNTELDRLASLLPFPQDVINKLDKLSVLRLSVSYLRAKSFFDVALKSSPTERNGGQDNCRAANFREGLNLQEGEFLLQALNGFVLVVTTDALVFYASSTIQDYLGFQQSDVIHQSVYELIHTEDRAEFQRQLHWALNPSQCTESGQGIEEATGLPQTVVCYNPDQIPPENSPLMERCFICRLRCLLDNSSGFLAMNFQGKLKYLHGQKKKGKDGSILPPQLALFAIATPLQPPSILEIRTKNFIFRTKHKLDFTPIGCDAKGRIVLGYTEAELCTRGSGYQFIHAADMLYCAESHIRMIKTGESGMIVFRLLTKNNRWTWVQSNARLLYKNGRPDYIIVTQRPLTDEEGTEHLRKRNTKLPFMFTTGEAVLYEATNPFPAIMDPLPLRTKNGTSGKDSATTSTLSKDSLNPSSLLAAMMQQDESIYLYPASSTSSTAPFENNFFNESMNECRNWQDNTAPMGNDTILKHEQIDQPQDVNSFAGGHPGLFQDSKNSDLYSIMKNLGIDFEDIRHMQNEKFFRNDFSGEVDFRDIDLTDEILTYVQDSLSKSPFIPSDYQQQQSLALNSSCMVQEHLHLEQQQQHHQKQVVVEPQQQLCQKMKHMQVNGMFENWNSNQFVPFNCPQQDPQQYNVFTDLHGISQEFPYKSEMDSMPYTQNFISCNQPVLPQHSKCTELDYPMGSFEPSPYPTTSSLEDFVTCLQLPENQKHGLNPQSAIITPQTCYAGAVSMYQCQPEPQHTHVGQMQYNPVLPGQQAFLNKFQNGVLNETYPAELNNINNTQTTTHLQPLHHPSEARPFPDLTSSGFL

A short description of test [6]: ATG_AP_1_CIS: Attagene CIS-FACTORIAL HepG2 Assay for human Activator Protein 1 (AP-1) (AID 2282931). The conditions noted are these: HepG2 Attagene cis-factorial AP-1 reporter mRNA; actives raise or lower the signal. The procedure, abridged:
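Multiplexed HepG2 reporter assay, 24 h dosing. mRNA induction detected by RT-PCR plus capillary electrophoresis. Activity fitted in both directions against DMSO.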

Test [7] is described as follows: ATG_AP_2_CIS: Attagene CIS-FACTORIAL HepG2 Assay for human Activator Protein 2 (AP-2) (AID 2282932). The conditions noted are these: HepG2 AP-2 cis-reporter, Attagene transcription factor profiling; actives raise or lower the signal. The gist of the method:
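HepG2 cells were transiently transfected with multiple cis-promoter reporter transcription units and dosed for 24 h. Reporter mRNA was measured by RT-PCR with capillary electrophoresis fluorescence; bidirectional fits relative to DMSO baseline.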

The nature of test [8]: ATG_BRE_CIS: Attagene CIS-FACTORIAL HepG2 Assay for human Bone Morphogenetic Protein (BMP) Response Element (BRE) (AID 2282933). As to conditions: HepG2 BMP response element reporter, Attagene transcription factor profiling; actives raise or lower the signal. The procedure, abridged:
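Fluorescence-labelled reporter cDNA fragments, separated by capillary electrophoresis, gave the signal for this component of a 52-readout multiplex. HepG2 cells were transfected, exposed to chemicals for 24 h, and compared with DMSO using bidirectional fitting.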

Test [9] addresses Retinoic acid receptor alpha (Homo sapiens) (UniProt P10276). As to the kind of experiment: ATG_DR5_RAR_CIS: Attagene CIS-FACTORIAL HepG2 Assay for human Retinoic Acid Receptor Alpha (RARE), DR5 submotif (AID 2282934).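 As to AC50: reporter responds to endogenous RAR alpha beta and gamma in HepG2 not RARA alone.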 As to conditions: HepG2 Attagene cis-factorial RARE DR5 reporter, mRNA; actives raise or lower the signal. The gist of the method:
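Transfected HepG2 reporter cells are exposed to chemicals for 24 h. Then RNA is extracted and the DR5 element reporter transcript is measured by RT-PCR and capillary electrophoresis, with bidirectional curve fitting relative to DMSO.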

Test [10] in a line: ATG_CRE_CIS: Attagene CIS-FACTORIAL HepG2 Assay for human cAMP Responsive Element (CRE) binding protein 3 (AID 2282926). As to conditions: HepG2 CRE cis-reporter, Attagene multiplexed mRNA; actives raise or lower the signal. The procedure, abridged: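 Multiplexed transcription-unit reporters transfected into HepG2; 24 h dosing; RT-PCR/capillary electrophoresis fluorescence read-out; bidirectional fit vs DMSO.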

Calls of active or inactive are those of the source. The calls were made as follows: active = hit-call score of the fitted dose curve at least 0.9, where 1 is the maximum; inactive = score below 0.9.

Chain of Retinoic acid receptor alpha (Homo sapiens) (P10276 whole entry, looked up): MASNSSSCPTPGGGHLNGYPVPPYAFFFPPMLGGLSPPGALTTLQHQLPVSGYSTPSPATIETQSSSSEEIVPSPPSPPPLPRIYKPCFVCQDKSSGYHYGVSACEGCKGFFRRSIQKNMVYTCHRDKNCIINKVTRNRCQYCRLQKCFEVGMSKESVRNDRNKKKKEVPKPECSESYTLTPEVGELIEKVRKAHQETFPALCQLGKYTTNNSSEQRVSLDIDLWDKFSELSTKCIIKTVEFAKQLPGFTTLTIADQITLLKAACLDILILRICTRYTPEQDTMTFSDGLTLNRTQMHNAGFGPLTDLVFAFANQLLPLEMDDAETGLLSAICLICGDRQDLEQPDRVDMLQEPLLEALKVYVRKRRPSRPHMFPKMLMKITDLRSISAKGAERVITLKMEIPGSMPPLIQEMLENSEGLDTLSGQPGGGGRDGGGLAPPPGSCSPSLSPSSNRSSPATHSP
Chain of CCAAT/enhancer-binding protein beta (Homo sapiens) (P17676 whole entry, looked up, the tested form may be a part): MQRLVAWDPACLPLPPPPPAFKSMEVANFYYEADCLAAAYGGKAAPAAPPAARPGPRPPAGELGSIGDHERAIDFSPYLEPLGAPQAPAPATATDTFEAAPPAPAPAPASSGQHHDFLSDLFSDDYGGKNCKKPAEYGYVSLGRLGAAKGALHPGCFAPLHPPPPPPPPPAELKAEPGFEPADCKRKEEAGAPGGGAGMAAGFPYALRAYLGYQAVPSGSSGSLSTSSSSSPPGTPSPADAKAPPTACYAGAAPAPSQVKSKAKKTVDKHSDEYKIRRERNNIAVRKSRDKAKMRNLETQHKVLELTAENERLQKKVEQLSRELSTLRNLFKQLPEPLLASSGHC

Regarding `COC(=O)c1c(C(F)F)nc(C(F)(F)F)c(C2=NCCS2)c1CC(C)C`, the result in test [1], in test [3], in [6], in [7] and in [9] was inactive. The half-maximal activity concentration (AC50) is 0.682 µM (active) in test [2], 26.2 µM (active) in test [4], 50 µM (active) in [5] and 50 µM (active) in test [8].

Consider `O=C(Nc1ccccc1-c1ccc(Cl)cc1)c1cccnc1Cl`, for which the compound was classed as inactive in test [1], in [10], in test [3], in test [4], in test [5] and in test [6]. In addition, the compound was called inactive in test [7], in test [8] and in test [9].

`COP(=S)(OC)Oc1ccc([N+](=O)[O-])c(C)c1`: the compound was classed as inactive in test [1], in test [3], in [4], in test [5] and in test [7]. In addition, the half-maximal activity concentration (AC50) in test [6] is 68 µM (active); in test [8], 32.7 µM (active).

Take `COC(=O)N(C(=O)N1CO[C@@]2(C(=O)OC)Cc3cc(Cl)ccc3C2=N1)c1ccc(OC(F)(F)F)cc1`: the outcome in test [1], in [2], in test [3], in test [5], in [7] and in test [9] was inactive. Further, the results for the half-maximal activity concentration (AC50) in test [4], in test [6] and in test [8] were 13.8 µM (active), 4.67 µM (active) and 2.96 µM (active), respectively.

For the compound `Nc1c(Cl)c(Cl)nc(C(=O)O)c1Cl`, the call in [10], in test [2], in test [3], in test [4], in [6] and in test [7] was inactive. The outcome in test [8] was inactive. Further, in test [5], the half-maximal activity concentration (AC50) is 31.3 µM (active).

Regarding `O=C(O)c1c(Cl)ccc2cc(Cl)cnc12`, the compound was called inactive in test [1], in test [3], in test [4], in test [5], in test [6] and in [7]. In addition, the compound was called inactive in [8] and in test [9].

Turning to `CCCN(CC)CC1COC2(CCC(C(C)(C)C)CC2)O1` (centres undefined), the call in test [1], in test [4] and in [7] was inactive. The AC50 is 13.6 µM (active) in [10]; 17.8 µM (active) in test [3]; 26.1 µM (active) in test [5]; 19.7 µM (active) in test [6]; 22.2 µM (active) in test [8]; 2.75 µM (active) in test [9].

On to `COCc1cnc(C2=NC(C)(C(C)C)C(=O)N2)c(C(=O)O)c1` (centres undefined), for which the result in test [1], in [10], in [2], in test [3], in test [4] and in test [5] was inactive. The compound was called inactive in test [6], in [7], in [8] and in test [9].

Consider `Nc1cnn(-c2ccccc2)c(=O)c1Cl`, for which the compound was called inactive in test [1], in [10], in test [3], in test [4], in test [6] and in test [7]. The result in [8] was inactive. Besides, in test [5], the half-maximal activity concentration (AC50) is 50 µM (active).

As to `CSC(=O)c1c(C(F)F)nc(C(F)(F)F)c(C(=O)SC)c1CC(C)C`, the outcome in test [1], in test [10], in test [2], in test [3], in test [6] and in test [7] was inactive. In test [8], the call was inactive. Also, the AC50 in [4] is 4.51 µM (active); in [5] it was 81.5 µM (active); in [9] it was 1.28 µM (active).

For the compound `CCC(C)n1c(=O)[nH]c(C)c(Br)c1=O` (centres undefined), the result in test [1], in test [3], in test [4], in test [5], in test [6] and in test [7] was inactive. Also, in test [8], the compound was called inactive.

Turning to `Cc1nc(N(C)C)nc(OC(=O)N(C)C)c1C`, the compound was classed as inactive in [1], in [10], in test [3], in test [4], in [5] and in [6]. The result in [7], in test [8] and in test [9] was inactive.

`CN/C(=N\[N+](=O)[O-])NCc1cnc(Cl)s1`: the call in test [1], in test [2], in [3], in test [4], in [5] and in test [6] was inactive. Further, the result in test [7], in [8] and in [9] was inactive.

Regarding `CS(=O)(=O)c1ccc(C(=O)C2C(=O)CCCC2=O)c([N+](=O)[O-])c1`, the compound was called inactive in test [1], in test [3], in test [4], in [5], in [6] and in test [7]. Also, in test [8], the compound was called inactive.

For `CC1(C)CON(Cc2ccccc2Cl)C1=O`, the compound was called inactive in [1], in [10], in [3], in test [4], in test [5] and in test [6]. The compound was classed as inactive in [7], in test [8] and in test [9].

As to `CCCCC(O)(Cn1cncn1)c1ccc(Cl)cc1Cl` (centres undefined), the call in test [10], in test [2], in test [4], in [5] and in [7] was inactive. Further, the AC50 in test [3] was 19.5 µM (active); in [6], 50 µM (active); in [8], 33.3 µM (active).

As for `CCCCOCN(C(=O)CCl)c1c(CC)cccc1CC`, the concentration at half-maximal activity (AC50) is 0.654 µM (active) in test [10] and 0.647 µM (active) in [2]. Also, the outcome in test [3], in test [4], in [5], in test [6], in [7] and in test [8] was inactive.

Broadly, the AC50 is the concentration at which the activity in the assay is half-maximal.
